Source: PubChem
FEN1 inh-1: inhibitors of human flap endonuclease 1; P39748; Recombinant FEN1 flap cleavage, fluorescence, 15 min; Potency, µM (doses to about 114 µM), for the others: at the top dose activity change, negative = inhibition, usual class: inhibitors; 0.35% of 390,000 active; AID 588795; also: potency is read from the fitted curve at half-maximal effect; % is scaled to controls: 0 for no effect and ±100 for the full control effect; nearly all actives have a fitted effect of over 65% in size
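Nuclease activity of 10 nM FEN1 was measured after 15 min of room-temperature exposure to titrated compounds, by adding 50 nM flap substrate and reading plates at 0 and 15 min.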
PI5P4Ka inh: blocks human PI5P4K alpha kinase activity | PI5P4Kalpha enzyme, ADP-Glo luminescence, 60 min; active compounds read low | P48426 | max response, % | 1.2% of 330,000 active; active = max response of -50% or lower; inconclusive = between -30% and -50%; inactive = -30% or higher; also: value at the top dose of about 77 µM; % is scaled to controls: 0 for no effect and ±100 for the full control effect
Target sequence (P48426 whole entry, looked up): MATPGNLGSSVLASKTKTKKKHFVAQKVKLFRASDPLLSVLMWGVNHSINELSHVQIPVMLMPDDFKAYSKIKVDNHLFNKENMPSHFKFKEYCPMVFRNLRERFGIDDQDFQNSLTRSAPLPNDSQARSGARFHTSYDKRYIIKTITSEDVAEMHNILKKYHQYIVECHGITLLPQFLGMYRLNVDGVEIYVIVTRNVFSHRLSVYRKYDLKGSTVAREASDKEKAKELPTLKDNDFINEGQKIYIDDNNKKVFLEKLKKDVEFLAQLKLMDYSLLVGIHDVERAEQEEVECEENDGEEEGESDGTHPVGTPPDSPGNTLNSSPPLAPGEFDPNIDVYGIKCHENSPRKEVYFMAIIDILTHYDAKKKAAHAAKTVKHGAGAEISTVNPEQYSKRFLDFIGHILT
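Reactions run in 0.038 M HEPES pH 7.4, 0.28 mM EGTA, 0.1% CHAPS and 5% DMSO, with PI5P4Kalpha, substrate, compound and 5 microM ATP final, one hour at room temperature. Readout is ADP-Glo luminescence.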
BLM helicase inh: inhibitors of human Bloom syndrome helicase BLM; 0.2% of 350,000 active; P54132; Potency, µM (highest dose often 56.1 µM), inactives show at the top dose activity change, negative = inhibition, actives largely listed as inhibitors; recombinant BLM DNA unwinding, fluorescence dequenching; AID 2528;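 also: potency is read from the fitted curve at half-maximal effect; plate controls were vehicle for no effect and no enzyme for full effect; nearly all actives have a fitted effect of over 35% in size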
APEX1 inh: blocks human APE1 abasic DNA cleavage; P27695; recombinant APE1, TAMRA/BHQ-2 abasic DNA cleavage fluorescence; Potency, µM (top dose mostly 65.8 µM), without a hit: at the highest dose activity change, negative = inhibition, actives largely listed as inhibitors; 0.35% of 350,000 active; AID 2517;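 also: potency is read from the fitted curve at half-maximal effect; plate controls were vehicle for no effect and reference inhibitor for full effect; nearly all actives have a fitted effect of over 55% in size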
Target sequence (P27695 whole entry, looked up): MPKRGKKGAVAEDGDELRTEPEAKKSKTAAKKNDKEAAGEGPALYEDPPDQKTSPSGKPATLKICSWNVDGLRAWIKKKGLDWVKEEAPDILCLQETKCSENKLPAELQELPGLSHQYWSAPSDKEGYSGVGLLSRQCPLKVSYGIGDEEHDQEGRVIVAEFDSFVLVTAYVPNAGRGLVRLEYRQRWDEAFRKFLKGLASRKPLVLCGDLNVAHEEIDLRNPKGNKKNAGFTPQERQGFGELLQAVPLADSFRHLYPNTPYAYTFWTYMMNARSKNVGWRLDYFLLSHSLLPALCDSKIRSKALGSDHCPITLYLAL
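Substrate: short duplex with […] THF abasic site, 5'-TAMRA and 3'-BHQ-2, 50 nM final. APE1 at 0.75 nM, preincubated 15 min RT with compound. Fluorescence increase from first to third read measured activity.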
WRN helicase inh: inhibitors of human WRN helicase; Q14191; WRN helicase unwinding, fluorescent forked duplex, kinetic; Potency, µM (top dose mostly 114 µM), for inactives: at the top dose activity change, negative = inhibition, actives largely listed as inhibitors; 0.46% of 360,000 active; AID 651768; also: potency is read from the fitted curve at half-maximal effect; % is scaled to controls: 0 for no effect and ±100 for the full control effect; nearly all actives have a fitted effect of over 55% in size
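Screening of the MLSMR collection measured strand separation of a quenched forked DNA duplex (100 nM) by 20 nM WRN with 2 mM ATP, all final. Compounds were preincubated with enzyme 15 min at room temperature.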
RECQ1 inh: RECQ1 (human) helicase inhibition. Potency, µM (titrated, usually from 57.3 µM), for inactives: top-dose activity, negative = inhibition, most hits filed as inhibitors. RECQ1 DNA unwinding, red fluorescence kinetic read. 0.54% of 240,000 active;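 also: potency is read from the fitted curve at half-maximal effect; plate controls were vehicle for no effect and no enzyme for full effect; nearly all actives have a fitted effect of over 30% in size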
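RECQ1T1 50 nM; forked duplex (20 bp + 30-nt ss tails) 200 nM, ATP 2 mM final; pH 8.0, 2 mM MgCl2, 2.5 ug/ml poly(dI-dC); 15 min compound preincubation; discontinuous kinetic read over 2 h at RT.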
FEN1 inh-2: confirmation of human FEN1 inhibitors. FEN1 flap cleavage, TAMRA/BHQ2 fluorogenic DNA substrate. shares compounds with FEN1 inh-1. 79% of 880 active. AID 720498. Potency, µM, hits mostly inhibitors; also: potency is read from the fitted curve at half-maximal effect; nearly all actives have a fitted effect of over 60% in size
* = called active by the depositor; i = inactive; ? = inconclusive; . = no result shown; [ ] = another dose, or the depositor's remark. A selection: hits, their analogues and other compounds. The true share with any hit is near 1.5%. Unless noted, calls follow the shape of the dose curve; as a rule, active = well fitted curve in the direction sought with a large enough effect; inconclusive = small, poorly fitted or top-dose-only effect, or another doubt; inactive = no such curve, though single readings can be large; an effect the other way counts as inactive or inconclusive.

SMILES	FEN1 inh-1	PI5P4Ka inh	BLM helicase inh	APEX1 inh	WRN helicase inh	RECQ1 inh	FEN1 inh-2
COc1ccc(-c2cc(C)no2)cc1S(=O)(=O)Nc1c(C)cc(C)cc1C	7%	.	-7%	.	.	.	.
Nc1c(C(=O)O)ccc2c1C(=O)c1ccccc1C2=O	50µM*	-69*	-15%	?	?	?	34*
COc1cc2c(cc1OC)C1O[C@](CCCCN3C(=O)c4ccccc4C3=O)(C2)Oc2cc(C)n(Cc3ccccc3)c(=O)c21	.	.	-6%[12.4 µM]	-5%[12.4 µM]	.	.	.
COc1ccccc1Cn1cc(C(=O)c2ccc(F)cc2)c(=O)c2cc3c(cc21)OCO3	17%	.	-2%	.	.	.	.
CCCCNS(=O)(=O)CCNCc1ccc(OC)cc1	14%	2	.	4%	-2%	.	.
c1ccc2c(c1)Cc1cc3ccccc3nc1-2	?	0	-4%	?	-1%[11.6 µM]	-4%	30*
CCC(C)S(=O)(=O)c1oc(-c2cccs2)nc1S(=O)(=O)c1ccccc1 (configuration not stated)	2%	.	-3%	.	.	.	.
CC(=O)/C(C#N)=C1\NC(=O)C(Cc2ccccc2Cl)S1 (configuration not stated)	-12%	?	-8%	-6%	-17%	-2%	.
CCN(CC)CCn1c2ccccc2c2cnc(N)c(C#N)c21	?	1	181%	-12%	-8%[57.1 µM]	i	21*
CCN(CC)c1ccc(C(=O)c2ccccc2C(=O)O)c(O)c1	-8%	.	1%	-1%	-9%	-8%	.
COC(C[C@@H]1O[C@@H]1[C@@H](O)[C@@H](C)OCc1ccccc1)OC	6%	-6	0%	3%	-3%	i	.
COc1ccc(S(=O)(=O)Nc2cc(SCC(=O)O)c(O)c3ccccc23)cc1	?	-51*	-21%	26%	79µM*	.	67*
O=c1[nH]c2cc(Cl)c(O)cc2o1	.	.	3%	13%	.	-1%	.
O=C(Nc1ccccc1-c1cn2c(CN3CCNCC3)csc2n1)c1cnc2ccccc2n1	28µM*	.	.	.	.	.	24*
Cc1ccc(NC(=O)CN2CCSc3ccc(S(=O)(=O)N4CCCC4)cc32)cc1C	7%	.	-9%	.	.	.	.
COc1cc(C(=O)Nc2ccc(-c3cc(C(F)(F)F)nn3-c3ccccc3)cc2)cc(OC)c1OC	2%	.	-11%	.	.	.	.
CCOc1cc(/C=C\c2nc(O)c([N+](=O)[O-])c(=O)[nH]2)ccc1OC(C)CC (configuration not stated)	-4%	?	-7%	3%	-17%	.	.
COc1ccccc1NC(=O)c1c(-c2ccc(C)cc2)nnc2ccccc12	-12%	.	-3%	.	.	.	.
COc1ccccc1NC(=O)COC(=O)c1ccc([N+](=O)[O-])s1	-10%	3	-7%	?	6%[11.6 µM]	-3%	7.6*
CC(=O)c1sc2nc(CSc3nnnn3-c3ccccc3)[nH]c(=O)c2c1C	79µM*	-83*	16µM*	3%	28µM*	i	?
CCOC(=O)c1c(O)c(O)c(C(=O)OCC)n1-c1ccccc1	18µM*	0	-3%	-1%	5%	-3%	9.5*
CC(=O)c1cccc(NC(=O)c2ccc([N+](=O)[O-])o2)c1	-1%	2	.	.	-1%[11.6 µM]	.	43*
COc1ccc(C(=O)CC(=O)c2ccc(F)cc2)cc1	17%	5	.	.	-5%	.	.
O=C1CN(C(=O)COC(=O)c2ccc([N+](=O)[O-])o2)c2ccccc2N1	?	-8	.	?	1%[11.6 µM]	.	19*
CC1(C)CC(=O)c2cc(-c3nc(-c4ccc(Cl)cc4)cs3)c(=O)n(-c3ccc(F)cc3)c2C1	-15%	.	-2%	.	.	.	.
SMILES	FEN1 inh-1	PI5P4Ka inh	BLM helicase inh	APEX1 inh	WRN helicase inh	RECQ1 inh	FEN1 inh-2
O=S(=O)(NCC(c1ccco1)N1CCN(c2ccc(F)cc2)CC1)c1cc(F)ccc1F (configuration not stated)	-4%	.	-6%	.	.	.	.
CCN(C(=O)COC(=O)c1ccc([N+](=O)[O-])o1)C1CCCCC1	-16%	-4	.	-36%	18%	.	17*
Cc1c2cnccc2c(C)c2c1oc1ccccc12	35µM*	16	.	.	5%[11.6 µM]	.	38*
COc1cc(-c2nnc(COC(=O)c3ccc([N+](=O)[O-])o3)o2)cc(OC)c1OC	.	5	.	.	11%	.	8.5*
CNC(=O)COC(=O)c1ccc(Cl)c(S(=O)(=O)N2CCCC2)c1	14%	-5	0%	-16%	-7%	-2%	.
COC(=O)c1ccc(NC(=O)c2ccc(NC(=O)c3ccco3)cc2)cc1	?	-17	-11%	-21%	-14%	.	?
Nc1nc(C23CC4CC(CC(C4)C2)C3)[nH]c(=O)n1	?	0	-7%	-3%	-4%[11.6 µM]	-2%	34*
COc1ccc(N/C(N)=N/c2nc(C)cc(C)n2)c(OC)c1	-12%	-10	41%	4%	22%	-1%	.
COc1ccc(N(CC(=O)N/N=C/c2cccc(OC)c2OC)S(=O)(=O)c2ccccc2)cc1	1%	5	-7%	-6%	0%	.	.
CN(C)c1ccc(-c2cc(Nc3ccc(F)cc3)ncn2)cc1	.	.	-14%	-7%	.	-1%	.
COc1ccc(CNC(=O)CN2C(=O)CCn3nc(-c4ccccc4)cc32)c(OC)c1	20%	.	2%	.	.	.	.
O=C(c1cnc(N2CCOCC2)c2ccccc12)N1CCN(c2ccc(F)cc2)CC1	-5%	.	-2%	.	.	.	.
O=C(O)CCNc1ccc(NCCC(=O)O)c2c1C(=O)c1ccccc1C2=O	18µM*	-68*	?	6.7µM*	?	.	38*
O=C(Nc1ccc(Cl)cc1)Nc1nnc(-c2ccncc2)s1	-1%	-10	-7%	14%	-3%	-10%	.
O=c1cc(CCc2ccccc2)[nH]c(=O)[nH]1	.	3	.	.	8%[57.1 µM]	.	.
Cc1cccc(NC(=O)CSc2ncc(-c3ccc(Br)cc3)[nH]2)c1	4%	.	-2%	.	.	.	.
CCOC(=O)c1c(C)oc2nc(C)nc(N3CCN(c4cccc(C)c4C)CC3)c12	6%	.	-1%	.	.	.	.
Nc1ccc2nc(-c3ccc(N)c(Cl)c3)[nH]c2c1	50µM*	-63*	-21%	?	?	-22%	21*
Cc1ccccc1Nc1nc(N)nc(COC(=O)c2ccc([N+](=O)[O-])o2)n1	?	-4	.	-28%	4%[11.6 µM]	.	21*
CN(C)c1ccc(CCC2C=Cc3ccccc32)cc1 (configuration not stated)	11%	.	.	.	.	.	.
CCCS(=O)(=O)c1ncc(Cl)c(C(=O)Nc2c(C(=O)c3ccccc3)oc3ccccc23)n1	0%	.	-6%	.	.	.	.
CCN(CC)c1ccc(C=C2SC(=S)NC2=O)cc1	-29%	?	.	.	50µM*	.	?
O=[N+]([O-])c1ccc2c([N+](=O)[O-])ccc3c2c1CC3	.	-74*	.	.	0%[11.6 µM]	.	?
